Measured values as given in PubChem BioAssay.
Calls of active or inactive are those of the source.

How the values were obtained:
[1] = system: PRMT1 (protein arginine N-methyltransferase 1); assay: PRMT1 binders on small-molecule microarrays, primary screen, biochemical, small-molecule microarray, 635 nm fluorescence (AID 1088); conditions: small-molecule microarray binding, higher = more signal;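 further: binding of Prmt1 protein to compounds spotted on small-molecule microarray slides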
[2] = yeast growth modulation, basal conditions, primary screen, YJM789 clinical isolate, OD600, 24 h (AID 1089);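 further: growth of clinical yeast isolate S. cerevisiae YJM 789 seeded 1000 cells per well; test concentration not given here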; conditions: S. cerevisiae YJM789 growth, higher = more signal, called active from +8 up or from −8 down
[3] = fission yeast growth modulation, primary screen, strain 972, OD600, 24 h, no modulator (AID 1090);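 further: basal condition with compound alone and no growth modifier present; test concentration not given here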; conditions: S. pombe 972 growth, higher = more signal, called active from +8 up or from −8 down
[4] = S. cerevisiae growth modulation with rapamycin, primary screen, strain BY4716, OD600, 96 h (AID 1091); conditions: higher = more signal, called active from +8 up or from −8 down; further: test concentration not given here
[5] = target: Torsin-1A-interacting protein 2 (Homo sapiens) (UniProt Q8NFQ8); assay: LULL1 binders on small-molecule microarray, primary screen, cell lysate, human LULL1 lysate, 635/667 nm fluorescence (AID 1092); conditions: hLULL1 lysate binding, 635 nm fluorescence, higher = more signal;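 further: probe is lysate of COS7 cells overexpressing human LULL1; score merges per-feature 667 nm fluorescence with signal-to-noise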
[6] = E. coli growth modulation, two-sided OD650, primary screen, E. coli filamentation project, strain DRC41, 24 h (AID 1093); conditions: OD650, 24 h, higher = more signal, called active from +8 up or from −8 down;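 further: MC1000 strain lacking acrAB efflux and sulA so SOS filamentation is blocked; test concentration not given here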
[7] = small-molecule microarray binders of probe aLefty2, primary screen, biochemical, biotinylated probe, 635/667 nm fluorescence (AID 1094); conditions: higher = more signal;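 further: score merges spot fluorescence near 667 nm with spot signal-to-noise ratio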
[8] = system: Noggin (protein binding on small-molecule microarray); assay: Noggin binders on small-molecule microarray, primary screen, biochemical, 635/667 nm fluorescence (AID 1095); conditions: 635 nm fluorescence, higher = more signal;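 further: score merges 667 nm feature fluorescence with signal to noise over triplicate slides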
[9] = target: Neurogenic locus notch homolog protein 3 (Homo sapiens) (UniProt Q9UM47); assay: NOTCH3 binders on small-molecule microarray, primary screen, biochemical, 635/667 nm fluorescence (AID 1096); conditions: NOTCH3 binding, 635 nm fluorescence, higher = more signal
[10] = small-molecule microarray binders of probe aEGFR, primary screen, biochemical, biotinylated probe, 635/667 nm fluorescence (AID 1097); conditions: higher = more signal;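 further: probe is a biotinylated anti-EGFR antibody binding compounds printed on slides; score combines fluorescence near 667 nm and signal to noise of each spot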
[11] = system: Plasmodium falciparum Sir2 (PF13_0152, Sir2A); assay: pfSir2 binders on small-molecule microarrays, primary screen, biochemical, small-molecule microarray, 635 nm fluorescence (AID 1098); conditions: small-molecule microarray binding, fluorescence 635 nm; higher = more signal;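 further: score merges spot fluorescence intensity with its signal-to-noise ratio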
[12] = small-molecule microarray binders of probe aDKK1, primary screen, biochemical, biotinylated probe, 635/667 nm fluorescence (AID 1099); conditions: higher = more signal;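 further: score merges 667nm spot fluorescence with signal to noise across triplicate slides; reference of the scale not given here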
[13] = small-molecule microarray binders of probe aCHRDL2, primary screen, biochemical, biotinylated probe, 635/667 nm fluorescence (AID 1100); conditions: higher = more signal
[14] = splicing luciferase reporter signal modulators, primary screen, spliceosome inhibition project, cell-based, HEK293, splice +/- reporter (AID 1101); conditions: luminescence, 24 h, higher = more signal, called active from +8 up or from −8 down;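 further: HEK293 cells carrying a splicing-competent luciferase reporter gene; test concentration not given here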
[15] = target: Fibroblast growth factor 10 (Homo sapiens) (UniProt O15520); assay: FGF10 binders on small-molecule microarrays, primary screen, biochemical, small-molecule microarray, 635 nm fluorescence (AID 1102); conditions: FGF10 binding, fluorescence 635 nm, higher = more signal
[16] = system: glycogen synthase kinase-3 (GSK3A per assay name; protocol says GSK3B); assay: GSK3 binders on small-molecule microarrays, primary screen, biochemical, small-molecule microarray, 635 nm fluorescence, GSK3A (AID 1103); conditions: small-molecule microarray binding, fluorescence 635 nm; higher = more signal; further: the record names both GSK3A and GSK3B
[17] = target: Epidermal growth factor receptor (Homo sapiens) (UniProt P00533); assay: EGFR binders on small-molecule microarrays, primary screen, biochemical, small-molecule microarray, 635 nm fluorescence (AID 1104); conditions: EGFR binding, higher = more signal;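 further: score merges 667 nm emission intensity with spot signal to noise over triplicate slides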
[18] = target: Follistatin-related protein 3 (Homo sapiens) (UniProt O95633); assay: FSTL3 binders on small-molecule microarrays, primary screen, biochemical, small-molecule microarray, 635 nm fluorescence (AID 1105); conditions: FSTL3 binding, higher = more signal;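 further: score merges emission near 667 nm and signal to noise per printed spot across three slides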
[19] = target: Dickkopf-related protein 1 (Homo sapiens) (UniProt O94907); assay: DKK1 binders on small-molecule microarrays, primary screen, biochemical, small-molecule microarray, 635 nm fluorescence scan (AID 1106); conditions: DKK1 binding, higher = more signal;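 further: score merges emission near 667 nm with signal to noise over three replicate slides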
[20] = system: Inhibin beta A chain (activin A); assay: INHBA (activin A) binders on microarrays, primary screen, biochemical, small-molecule microarray, 635 nm fluorescence scan (AID 1107); conditions: small-molecule microarray binding, higher = more signal;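 further: mouse activin A protein probed at 4.33 µg/mL on printed slides; score merges bound-protein fluorescence near 667 nm with spot signal-to-noise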

Neurogenic locus notch homolog protein 3 (Homo sapiens), sequence (Q9UM47 whole entry, looked up): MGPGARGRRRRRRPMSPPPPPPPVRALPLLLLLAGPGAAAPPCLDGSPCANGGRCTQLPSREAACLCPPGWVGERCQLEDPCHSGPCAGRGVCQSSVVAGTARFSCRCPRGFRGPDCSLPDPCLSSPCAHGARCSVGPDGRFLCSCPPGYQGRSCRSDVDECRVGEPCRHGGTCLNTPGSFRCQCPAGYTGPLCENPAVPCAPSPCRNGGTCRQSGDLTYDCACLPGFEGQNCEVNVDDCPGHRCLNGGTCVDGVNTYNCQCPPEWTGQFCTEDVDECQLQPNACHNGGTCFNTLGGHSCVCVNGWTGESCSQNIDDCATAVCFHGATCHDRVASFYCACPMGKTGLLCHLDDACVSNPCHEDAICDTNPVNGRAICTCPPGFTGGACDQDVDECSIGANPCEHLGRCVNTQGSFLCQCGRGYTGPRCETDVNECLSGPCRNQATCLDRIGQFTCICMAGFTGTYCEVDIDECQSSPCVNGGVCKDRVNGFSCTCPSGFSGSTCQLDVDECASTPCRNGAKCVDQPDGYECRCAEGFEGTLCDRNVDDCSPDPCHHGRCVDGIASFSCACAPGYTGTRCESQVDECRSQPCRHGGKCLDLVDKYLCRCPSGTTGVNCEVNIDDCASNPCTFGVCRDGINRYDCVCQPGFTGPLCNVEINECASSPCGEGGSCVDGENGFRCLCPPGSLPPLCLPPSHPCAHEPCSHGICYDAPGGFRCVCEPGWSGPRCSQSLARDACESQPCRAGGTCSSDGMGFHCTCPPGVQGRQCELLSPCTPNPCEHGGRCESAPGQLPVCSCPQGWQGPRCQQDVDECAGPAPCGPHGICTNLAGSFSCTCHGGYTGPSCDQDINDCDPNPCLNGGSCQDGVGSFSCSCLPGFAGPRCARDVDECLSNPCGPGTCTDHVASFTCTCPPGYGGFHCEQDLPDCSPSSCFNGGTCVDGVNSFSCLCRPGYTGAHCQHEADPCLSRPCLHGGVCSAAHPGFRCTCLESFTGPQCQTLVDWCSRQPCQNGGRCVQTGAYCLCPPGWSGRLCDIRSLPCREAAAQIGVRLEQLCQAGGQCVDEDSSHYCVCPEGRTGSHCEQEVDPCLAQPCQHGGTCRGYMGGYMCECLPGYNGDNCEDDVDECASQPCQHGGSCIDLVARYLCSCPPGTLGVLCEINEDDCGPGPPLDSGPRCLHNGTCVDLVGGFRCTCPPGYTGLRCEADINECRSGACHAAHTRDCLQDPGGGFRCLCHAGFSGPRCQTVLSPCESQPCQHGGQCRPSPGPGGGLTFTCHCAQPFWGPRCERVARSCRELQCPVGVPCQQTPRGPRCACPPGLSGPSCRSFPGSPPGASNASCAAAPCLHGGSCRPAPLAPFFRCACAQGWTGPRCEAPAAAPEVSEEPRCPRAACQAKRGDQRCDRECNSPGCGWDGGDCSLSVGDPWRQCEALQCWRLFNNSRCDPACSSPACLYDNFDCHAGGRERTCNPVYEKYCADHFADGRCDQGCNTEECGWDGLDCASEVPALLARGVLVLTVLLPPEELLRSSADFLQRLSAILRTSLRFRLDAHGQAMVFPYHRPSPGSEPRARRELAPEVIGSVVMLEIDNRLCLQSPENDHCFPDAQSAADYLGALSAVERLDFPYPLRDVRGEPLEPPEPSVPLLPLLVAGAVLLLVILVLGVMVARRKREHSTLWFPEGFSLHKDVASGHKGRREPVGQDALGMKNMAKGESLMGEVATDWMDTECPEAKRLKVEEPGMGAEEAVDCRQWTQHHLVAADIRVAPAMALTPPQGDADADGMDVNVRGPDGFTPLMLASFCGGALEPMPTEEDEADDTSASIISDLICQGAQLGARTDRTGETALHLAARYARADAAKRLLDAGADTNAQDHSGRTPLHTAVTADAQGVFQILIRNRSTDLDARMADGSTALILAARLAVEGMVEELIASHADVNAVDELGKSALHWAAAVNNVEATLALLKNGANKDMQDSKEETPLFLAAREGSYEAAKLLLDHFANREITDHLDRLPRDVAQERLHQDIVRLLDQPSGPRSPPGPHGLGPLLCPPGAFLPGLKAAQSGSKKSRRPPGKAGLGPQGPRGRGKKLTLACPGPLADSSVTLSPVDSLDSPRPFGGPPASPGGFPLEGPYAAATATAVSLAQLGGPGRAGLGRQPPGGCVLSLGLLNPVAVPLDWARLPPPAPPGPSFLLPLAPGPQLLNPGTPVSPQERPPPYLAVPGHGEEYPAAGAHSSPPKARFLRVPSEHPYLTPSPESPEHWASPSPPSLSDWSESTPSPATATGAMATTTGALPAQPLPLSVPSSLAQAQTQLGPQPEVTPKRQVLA
Dickkopf-related protein 1 (Homo sapiens), sequence (O94907 whole entry, looked up): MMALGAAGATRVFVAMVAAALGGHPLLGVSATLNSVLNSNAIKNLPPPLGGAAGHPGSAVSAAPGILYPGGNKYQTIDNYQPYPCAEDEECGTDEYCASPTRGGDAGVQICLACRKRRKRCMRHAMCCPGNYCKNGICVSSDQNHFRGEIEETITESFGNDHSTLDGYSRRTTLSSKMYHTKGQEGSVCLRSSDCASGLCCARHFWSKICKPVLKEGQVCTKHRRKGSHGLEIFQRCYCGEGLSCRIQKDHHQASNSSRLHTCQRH
Epidermal growth factor receptor (Homo sapiens), sequence (P00533 whole entry, looked up): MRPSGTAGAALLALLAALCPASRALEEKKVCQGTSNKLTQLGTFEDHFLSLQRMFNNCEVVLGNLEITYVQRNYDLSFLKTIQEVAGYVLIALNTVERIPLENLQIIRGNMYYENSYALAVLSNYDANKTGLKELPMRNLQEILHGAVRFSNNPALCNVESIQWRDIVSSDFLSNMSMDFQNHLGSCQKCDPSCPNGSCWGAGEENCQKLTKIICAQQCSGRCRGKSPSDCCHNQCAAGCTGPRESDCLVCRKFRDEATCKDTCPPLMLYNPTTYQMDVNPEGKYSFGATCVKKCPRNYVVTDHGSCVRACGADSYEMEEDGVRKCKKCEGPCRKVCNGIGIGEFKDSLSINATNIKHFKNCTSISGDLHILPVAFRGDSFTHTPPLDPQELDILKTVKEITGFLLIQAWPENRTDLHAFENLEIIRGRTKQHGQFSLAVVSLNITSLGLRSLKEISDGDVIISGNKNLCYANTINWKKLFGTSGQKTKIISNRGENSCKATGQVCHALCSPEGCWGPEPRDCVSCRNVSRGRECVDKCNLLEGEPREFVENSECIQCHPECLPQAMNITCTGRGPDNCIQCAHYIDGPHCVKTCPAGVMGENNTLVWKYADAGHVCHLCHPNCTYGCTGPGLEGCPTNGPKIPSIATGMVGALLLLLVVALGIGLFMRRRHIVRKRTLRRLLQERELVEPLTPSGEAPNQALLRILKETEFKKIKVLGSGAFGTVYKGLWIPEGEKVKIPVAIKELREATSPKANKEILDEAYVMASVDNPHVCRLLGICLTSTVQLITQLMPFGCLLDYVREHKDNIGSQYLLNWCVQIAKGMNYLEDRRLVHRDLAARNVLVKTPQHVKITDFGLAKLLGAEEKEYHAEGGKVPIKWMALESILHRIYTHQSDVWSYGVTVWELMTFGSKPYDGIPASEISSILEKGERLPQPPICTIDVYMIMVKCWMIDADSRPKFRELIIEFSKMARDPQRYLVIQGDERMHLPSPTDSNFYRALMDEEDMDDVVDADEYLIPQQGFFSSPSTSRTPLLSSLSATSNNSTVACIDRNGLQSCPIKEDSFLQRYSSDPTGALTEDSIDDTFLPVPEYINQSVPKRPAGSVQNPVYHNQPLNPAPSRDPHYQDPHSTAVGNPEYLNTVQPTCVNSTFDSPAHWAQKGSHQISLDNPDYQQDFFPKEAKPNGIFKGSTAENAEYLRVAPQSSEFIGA
Follistatin-related protein 3 (Homo sapiens), sequence (O95633 whole entry, looked up): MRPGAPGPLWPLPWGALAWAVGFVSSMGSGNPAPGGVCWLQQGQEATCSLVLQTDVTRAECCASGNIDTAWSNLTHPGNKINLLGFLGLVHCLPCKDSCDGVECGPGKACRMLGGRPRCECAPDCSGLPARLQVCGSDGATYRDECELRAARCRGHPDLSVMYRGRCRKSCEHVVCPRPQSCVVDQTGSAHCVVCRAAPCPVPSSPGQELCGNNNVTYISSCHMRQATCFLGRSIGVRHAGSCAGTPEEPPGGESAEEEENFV
Fibroblast growth factor 10 (Homo sapiens), sequence (O15520 whole entry, looked up): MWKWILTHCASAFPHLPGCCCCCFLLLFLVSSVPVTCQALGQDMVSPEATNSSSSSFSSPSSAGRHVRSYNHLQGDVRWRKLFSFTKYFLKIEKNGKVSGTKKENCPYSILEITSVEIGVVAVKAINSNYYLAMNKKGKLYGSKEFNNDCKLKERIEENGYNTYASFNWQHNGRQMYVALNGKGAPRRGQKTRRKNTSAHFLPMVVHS
Torsin-1A-interacting protein 2 (Homo sapiens), sequence (Q8NFQ8 whole entry, looked up): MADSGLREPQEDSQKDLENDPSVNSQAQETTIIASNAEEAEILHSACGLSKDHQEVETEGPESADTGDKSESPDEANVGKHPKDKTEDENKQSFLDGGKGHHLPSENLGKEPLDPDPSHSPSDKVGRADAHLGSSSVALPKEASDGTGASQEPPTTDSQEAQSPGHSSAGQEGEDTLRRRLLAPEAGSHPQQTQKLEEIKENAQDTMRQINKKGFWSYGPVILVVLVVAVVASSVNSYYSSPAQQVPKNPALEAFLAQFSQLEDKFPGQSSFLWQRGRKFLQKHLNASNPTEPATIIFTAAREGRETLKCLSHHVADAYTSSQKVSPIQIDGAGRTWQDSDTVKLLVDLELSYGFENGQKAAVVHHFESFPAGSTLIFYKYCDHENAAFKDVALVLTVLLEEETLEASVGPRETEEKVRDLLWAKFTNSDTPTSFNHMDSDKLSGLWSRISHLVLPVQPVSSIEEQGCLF

SMILES	composite z-score [1]	z-score [2]	z-score [3]	z-score [4]	composite z-score [5]	z-score [6]	composite z-score [7]	composite z-score [8]	composite z-score [9]	composite z-score [10]	composite z-score [11]	composite z-score [12]	composite z-score [13]	z-score [14]	composite z-score [15]	composite z-score [16]	composite z-score [17]	composite z-score [18]	composite z-score [19]	composite z-score [20]
CC(=O)NCCCC[C@@H]1NC(=O)[C@@H]2C[C@H](C(=O)NCCCCN(C)C)[C@H](c3ccc(O)cc3)N2C1=O	-0.0942	-0.442 (inactive)	0.169 (inactive)	-0.687 (inactive)	1.65	1.14 (inactive)	-0.0906	-0.126	-0.322	-0.109	-0.165	-0.161	0.704	-1.12 (inactive)	-0.117	0.0247	-0.588	-0.723	0.295	-0.727
C[C@]1(C(=O)NCc2ccccc2)c2ccccc2C(=O)N(Cc2cc(F)cc(C(F)(F)F)c2)[C@H]1c1ccc(CO)cc1	0.113	0.328 (inactive)	-0.325 (inactive)	-0.0212 (inactive)	2.68	0.808 (inactive)	-0.0508	-1.67	-1.37	-0.253	0.876	0.214	0.637	-0.102 (inactive)	-0.384	-0.422	-0.505	-1.45	-1.21	-0.185
COc1cc(CO)ccc1OC(C)=O	0.657	-2.07 (inactive)	-1.44 (inactive)	-0.377 (inactive)	0.0135	1.14 (inactive)	-0.332	0.601	0.317	-0.112	0.144	-0.082	-0.526	-0.749 (inactive)	0.171	0.536	0.558	0.516	0.668	0.167
COc1ccc(C(O)C2C=CC3C(=O)N(c4ccccc4)C(=O)C3N2Nc2ccc([N+](=O)[O-])cc2)cc1OCc1ccccc1 (stereo not given)	0.923	-0.225 (inactive)	1.57 (inactive)	0.989 (inactive)	2.72	-1.29 (inactive)	1.25	0.322	1.11	0.852	1.4	1.86	1.15	0.465 (inactive)	1.02	0.735	0.534	0.763	-0.0143	1.07
COCCOC(=O)N1C(=O)[C@@]2(c3ccccc31)[C@H](C(=O)Nc1nc3ccccc3s1)[C@H]1C(=O)O[C@H](c3ccccc3)[C@H](c3ccccc3)N1[C@@H]2c1ccc(OCCO)cc1	1.54	1.13 (inactive)	1.36 (inactive)	3.37 (inactive)	3.23	1.07 (inactive)	-0.0767	1.76	1.13	-0.0581	1.11	0.186	0.54	-0.128 (inactive)	1.26	1.3	0.331	1.11	0.427	0.464
C=CCNC(=O)[C@@H]1[C@H]2C(=O)O[C@H](c3ccccc3)[C@H](c3ccccc3)N2[C@H](c2ccccc2OCCO)[C@@]12C(=O)Nc1ccc(C#CC3=CCCCC3)cc12	1.55	1.05 (inactive)	-3.5 (inactive)	2.87 (inactive)	2.75	1.47 (inactive)	0.058	0.983	1.11	-0.0185	0.71	-0.0328	0.111	-0.829 (inactive)	1.22	1.32	0.478	1.38	0.479	0.982
